What all share (assay type): functional
Test [1] has as its target Solute carrier family 2, facilitated glucose transporter member 1 (Homo sapiens) (UniProt P11166). Put plainly: ST_JUDE_LEISH: Cytotoxicity at 2uM final concentration against transgenic Leishmania Mexicana promastigotes LmGLUT1 that are glucose transport deficient and complemented with the human glucose transporter GLUT1. Activity is measured by DNA content using SYBR green in vitro.

Test [2] concerns the target Hexose transporter 1 (Plasmodium falciparum) (UniProt O97467). Description: ST_JUDE_LEISH: Cytotoxicity at 2uM final concentration against transgenic Leishmania Mexicana promastigotes LmPfHT that are glucose transport deficient and complemented with the Plasmodium falciparum hexose transporter. Activity is measured by DNA content using SYBR green in vitro.
Test [3] has as its target Glucose transporter (Leishmania mexicana) (UniProt O61059). Put plainly: ST_JUDE_LEISH: Cytotoxicity at 2uM final concentration against transgenic Leishmania Mexicana promastigotes LmGT2 that are glucose transport deficient and complemented with the L. Mexicana glucose transporter 2. Activity is measured by DNA content using SYBR green in vitro.

Chain of Solute carrier family 2, facilitated glucose transporter member 1 (Homo sapiens) (P11166 whole entry): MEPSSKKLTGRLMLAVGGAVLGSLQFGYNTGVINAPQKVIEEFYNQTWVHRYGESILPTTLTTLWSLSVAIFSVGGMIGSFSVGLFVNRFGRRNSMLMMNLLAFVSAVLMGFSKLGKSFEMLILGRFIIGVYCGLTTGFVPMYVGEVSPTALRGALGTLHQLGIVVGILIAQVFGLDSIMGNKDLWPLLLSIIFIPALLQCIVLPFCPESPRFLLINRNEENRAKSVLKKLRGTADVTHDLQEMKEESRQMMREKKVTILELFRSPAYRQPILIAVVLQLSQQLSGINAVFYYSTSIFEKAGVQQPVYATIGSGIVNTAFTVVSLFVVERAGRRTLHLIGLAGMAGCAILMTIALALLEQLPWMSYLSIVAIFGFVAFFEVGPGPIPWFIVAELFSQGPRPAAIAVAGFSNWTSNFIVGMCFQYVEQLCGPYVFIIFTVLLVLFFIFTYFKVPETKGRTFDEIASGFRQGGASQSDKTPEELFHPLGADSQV

For `Cc1cc(N)c2cc(NC(=O)/C=C/c3ccccc3)ccc2n1`, the inhibition is -0.18% in test [1], 0.45% in test [2] and -0.79% in test [3].
Consider `O=[N+]([O-])c1cccc(-c2ccc(C=NNc3cc(N4CCCC4)nc(N4CCCC4)n3)o2)c1`, for which the figures for the inhibition in test [1], in test [2] and in test [3] were 3.39%, 3.17% and 3.82%, respectively.
On to `O=C(CC1CCCCC1)NCC(NCCCNc1cc(=O)c2ccccc2[nH]1)c1cc(Br)cc(Br)c1` (stereo unspecified), for which the results for the inhibition in test [1], in test [2] and in test [3] were 3.89%, -1.16% and 2.63%, respectively.
Turning to `CCCC(C)c1ccc(N2C(N)=NC(N)=NC2(C)C)cc1` (stereo unspecified), the inhibition in test [1] stood at 2.85%; in test [2] it was 2.75%; in test [3], 0%.
With `CN(CCCCCNC(=O)/C=C/c1ccc(Cl)c(Cl)c1)CCc1c[nH]c2ccccc12`, the inhibition in test [1] stood at 20.6%; in test [2], 20%; in test [3] it was 12.6%.
For the molecule `CCOC(=O)c1ccc(NC(=O)N(Cc2ccc(-c3cccc(CN4CCNCC4)c3)cc2)C2CCN(Cc3ccccc3)CC2)cc1`, the figures for the inhibition in test [1], in test [2] and in test [3] were 2.49%, 1.96% and 7.56%, respectively.
`Cc1c(Cl)ccc2c(C(=O)Nc3ccncc3)cc(-c3cccnc3)nc12`: the inhibition in test [1] was -4.52%; in test [2] it was -2.06%; in test [3], -2.1%.
In the case of `CCOc1ccc(-c2nonc2NC(=O)c2ccccc2OC)cc1OCC`, the inhibition in test [1] came to 3.08%; in test [2], 2.92%; in test [3] it was 0.46%.
For `COc1ccc(-n2ccnc2SCC(=O)Nc2cc(C(F)(F)F)ccc2Cl)c(OC)c1`, the inhibition came out at 12.8% in test [1], 11.2% in test [2] and 7.95% in test [3].
For `CC(C)CC(=O)N1CCNC[C@@H]1C(=O)NC1CC1`, the inhibition in test [1] was 1.66%; in test [2], 1.41%; in test [3], -0.37%.
In the same order, the values of `COc1ccc2ncc(C#N)c(CCN3CCC(NCc4ccc5c(n4)NC(=O)CS5)CC3)c2n1` are 3.43%, 6.45% and 0.77%.
Consider `CCCCCCN1CCC(NCc2cccc(C#N)c2)CC1`, for which the inhibition came out at 0.29% in test [1], 0.77% in test [2] and 2.03% in test [3].
As for `Cc1ccc(S(=O)(=O)NC2CCN(CCNC(=O)Nc3cc(C)nc4ccccc34)C2)cc1` (stereo unspecified), the values for the inhibition in test [1], in test [2] and in test [3] were 4.78%, 4.12% and 0.31%, respectively.
For `Cc1ccc(NS(=O)(=O)c2ccc(C(C)N3CCC(N4CCCCC4)CC3)cc2)cc1C` (stereo unspecified), the values for the inhibition in test [1], in test [2] and in test [3] were -2.42%, -0.86% and 0.73%, respectively.
For the molecule `CS(=O)(=O)NCCCNCc1ccc(-c2ccc(-c3nc4cc(F)ccc4[nH]3)cc2)cc1`, the inhibition in test [1] stood at 7.49%; in test [2] it was 4.28%; in test [3], 4.63%.
Take `COc1ccc(CCN2CCC(CN(C)Cc3cnn(-c4ccccc4)c3)CC2)cc1`: the inhibition in test [1] was determined as 4.24%; in test [2] it was 6.13%; in test [3], 7.63%.
`CCN(CC)CC(O)c1cc(-c2ccc(C)cc2)nc2c(C)cc(C)cc12` (stereo unspecified): the inhibition in test [1] is 3.3%; in test [2] it was 3.65%; in test [3], -1.02%.

A word on the inhibition: it is the drop in the measured response relative to a control, in per cent.
